Experimental findings from the supplement of paper PMC11624193, “Coupling cellular drug-target engagement to downstream pharmacology with CeTEAM” (Nature Communications, 2024) are described below.

The assay concerns the target PARP1 L713F-nLuc biosensor (HCT116) (UniProt P09874). Nature of the assay: PARP1 L713F-nLuc/akaLuc ratio relative to DMSO control (biosensor stabilization) (fold change); higher = more PARP1 biosensor stabilization (target engagement / stabilizer), active = hit call of the paper. As to conditions: 24 h;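 active = log2 fold change beyond 2 SD from the library mean after excluding viability outliers; inactive = within 2 SD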.
Setting [1] is: stock concentration (mM; final µM = stock mM x 1): 2.
Where [2] appears, read: stock concentration (mM; final µM = stock mM x 1): 10.

Several values for one entry are separate records, joined by “and”; a condition that tells them apart may be missing. Equal values may be shown once. Where a name gives a salt, the structure may show the parent alone.

PARP1 L713F-nLuc biosensor (HCT116), sequence (P09874 whole entry L713F, looked up): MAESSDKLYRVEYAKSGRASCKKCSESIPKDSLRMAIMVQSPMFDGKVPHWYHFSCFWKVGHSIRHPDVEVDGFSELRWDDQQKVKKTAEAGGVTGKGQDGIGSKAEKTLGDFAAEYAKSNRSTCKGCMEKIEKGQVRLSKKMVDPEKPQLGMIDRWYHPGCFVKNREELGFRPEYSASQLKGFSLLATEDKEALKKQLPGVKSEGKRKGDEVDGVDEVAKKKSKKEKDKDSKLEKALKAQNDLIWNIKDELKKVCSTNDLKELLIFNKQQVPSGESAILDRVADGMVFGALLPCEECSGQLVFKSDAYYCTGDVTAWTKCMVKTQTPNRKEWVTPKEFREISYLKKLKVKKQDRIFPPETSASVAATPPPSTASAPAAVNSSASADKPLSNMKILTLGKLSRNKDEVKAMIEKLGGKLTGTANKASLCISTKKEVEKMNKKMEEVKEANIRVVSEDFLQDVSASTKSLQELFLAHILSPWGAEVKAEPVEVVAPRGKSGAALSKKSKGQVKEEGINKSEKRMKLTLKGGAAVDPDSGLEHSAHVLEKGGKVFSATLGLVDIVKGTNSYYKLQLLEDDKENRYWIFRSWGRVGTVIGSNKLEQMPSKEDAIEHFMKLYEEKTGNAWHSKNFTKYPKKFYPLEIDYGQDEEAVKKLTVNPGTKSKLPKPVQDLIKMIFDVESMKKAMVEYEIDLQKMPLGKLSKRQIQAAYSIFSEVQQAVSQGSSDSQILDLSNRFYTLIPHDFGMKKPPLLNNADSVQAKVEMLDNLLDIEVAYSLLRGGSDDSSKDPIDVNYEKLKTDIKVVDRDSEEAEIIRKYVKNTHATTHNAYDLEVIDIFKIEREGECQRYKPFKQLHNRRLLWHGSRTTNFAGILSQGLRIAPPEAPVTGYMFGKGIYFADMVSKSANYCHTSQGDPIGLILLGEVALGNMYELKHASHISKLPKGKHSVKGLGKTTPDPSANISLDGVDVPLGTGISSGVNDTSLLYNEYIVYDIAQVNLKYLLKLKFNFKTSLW

Take `CCc1cc(O)c(F)cc1-c1ccc2c(-c3nc4c([nH]3)CN(C3CCN(C)CC3)CC4)n[nH]c2c1` [JAK-IN-5 (hydrochloride)]: under setting [1], the “PARP1 L713F-nLuc/akaLuc ratio” value is 0.581 (inactive). Turning to `N[C@@H]1[C@@H](O)[C@H](O[C@@H]2O[C@H](CO)[C@@H](O)[C@H](O)[C@H]2N)[C@@H](CO)O[C@H]1O` [Chitosan oligosaccharide], the “PARP1 L713F-nLuc/akaLuc ratio” value (stock concentration (mM; final µM = stock mM x 1): 9) was 0.65 (inactive).

On to `Cn1cc(-c2cnn3c(N)c(Br)c([C@@H]4CCCNC4)nc23)cn1`, for which, under setting [1], the “PARP1 L713F-nLuc/akaLuc ratio” value was 2.66 (inactive). As for `O=C(NN=Cc1c(O)ccc2ccccc12)c1ccncc1`, the “PARP1 L713F-nLuc/akaLuc ratio” value under setting [2] was 0.653 (inactive).

Turning to `CN(C)CCOc1ccc(/C(=C(/CCCl)c2ccccc2)c2ccccc2)cc1` [Toremifene Citrate], the “PARP1 L713F-nLuc/akaLuc ratio” value under setting [2] was 0.791 (inactive). Still for that read-out and setting: then `C[C@@H]1CCN(C(=O)CC#N)C[C@@H]1N(C)c1ncnc2[nH]ccc12` [Tofacitinib (citrate)], with 0.775 (inactive); and `COc1cc(C)c(/C=C/C(C)=C/C=C/C(C)=C/C(=O)O)c(C)c1C` [Acitretin], with 0.747 (inactive); and `COc1cc(/C=C/C(=O)CC(=O)/C=C/c2ccc(O)c(OC)c2)ccc1O` [Curcumin], with 1.12 (inactive). With `Cc1cc(C)c(CNC(=O)c2cc(-c3ccc(CN4CCOCC4)cc3)cc3c2cnn3C2CCCC2)c(=O)[nH]1`, the “PARP1 L713F-nLuc/akaLuc ratio” value was 1.45 (inactive) under setting [1] and 1.16 (inactive) under setting [2]. For `Cc1ccc2[nH]c3c(c2c1)CCCC3C(N)=O` (stereo not given), the “PARP1 L713F-nLuc/akaLuc ratio” value under setting [2] was 1.25 (inactive). The same measure, in the same setting: then `Cc1cc(C)c(CNC(=O)c2cc(Cl)c3c(c2C)O[C@@](C)([C@H]2CC[C@H](N(C)C)CC2)O3)c(=O)[nH]1` [Valemetostat (tosylate)], with 1.05 (inactive); and `C[C@H](Nc1ncnc2nc[nH]c12)c1cc2cccc(Cl)c2c(=O)n1-c1ccccc1` [Duvelisib (IPI-145, INK1197)], with 0.838 (inactive). The same measure, in the same setting: the same measure for `CC1=C(/C=C/C(C)=C/C=C/C(C)=C/C(=O)O)C(C)(C)CCC1` [Tretinoin]: 0.599 (inactive); for `CCCS(=O)(=O)N[C@H]1C[C@@H](N(C)c2ncnc3[nH]ccc23)C1` [Abrocitinib]: 0.869 (inactive). The same measure, in the same setting: the same measure for `Cc1cc(-c2ncc(CC(=O)Nc3ccc(-c4cnccn4)cn3)cc2C)ccn1`: 1.03 (inactive); for `Cc1cnc(Nc2ccc(OCCN3CCCC3)cc2)nc1Nc1cccc(S(=O)(=O)NC(C)(C)C)c1`: 0.333 (active).

As for `O=C(O)CNC(=O)c1ncc(-c2cccc(Cl)c2)cc1O` [Vadadustat], the “PARP1 L713F-nLuc/akaLuc ratio” value under setting [2] is 1.03 (inactive). Same read-out and setting: then `O=C(NC[C@H](O)CN1CCc2ccccc2C1)c1cc(NC2COC2)ncn1`, with 0.532 (inactive) and 0.854 (inactive); and `Nc1ncn([C@H]2C[C@H](O)[C@@H](CO)O2)c(=O)n1` [Decitabine], with 3.01 (active). As to `N#Cc1c(-c2ccccc2)cc(-c2cc(Br)ccc2O)[nH]c1=O`, the “PARP1 L713F-nLuc/akaLuc ratio” value under setting [2] is 0.708 (inactive). On to `NS(=O)(=O)NCCNc1nonc1/C(=N/O)Nc1ccc(F)c(Br)c1`, for which the “PARP1 L713F-nLuc/akaLuc ratio” value under setting [2] is 0.587 (inactive). Same read-out and setting: then `Nc1nc2cc(-c3ccc4ncc(C(=O)N5CCOCC5)n4c3)ccc2o1` [Serabelisib (INK-1117,MLN-1117,TAK-117)], with 1.31 (inactive). Still for that read-out and setting: then `COc1cc(-c2cn(C)c(=O)c3cnccc23)cc(OC)c1CN1CCN(CCCCCOc2cc(-c3scnc3C)ccc2CNC(=O)[C@@H]2C[C@@H](O)CN2C(=O)[C@@H](NC(=O)C2(F)CC2)C(C)(C)C)CC1`, with 0.634 (inactive); and `N#Cc1ccc(COC[C@H]2O[C@@H](n3c(NCc4ccc(Cl)c(Cl)c4)nc4c(N)ncnc43)[C@H](O)[C@@H]2O)cc1`, with 0.717 (inactive); and `COc1cc(Nc2ncc3c(n2)-c2ccc(Cl)cc2C(c2c(F)cccc2OC)=NC3)ccc1C(=O)O` [Alisertib (MLN8237)], with 1.12 (inactive). On to `Cc1cc(Nc2nc(N[C@@H](C)c3ncc(F)cn3)ncc2Cl)[nH]n1`, for which, under setting [2], the “PARP1 L713F-nLuc/akaLuc ratio” value is 0.882 (inactive). Same read-out and setting: the same measure for `CS(=O)(=O)c1ccc(C(=O)Nc2ccc(Cl)c(-c3ccccn3)c2)c(Cl)c1` [Vismodegib (GDC-0449)]: 1.11 (inactive); for `CC(=O)O[C@@]12CO[C@@H]1C[C@H](O)[C@@]1(C)C(=O)[C@H](O)C3=C(C)[C@@H](OC(=O)[C@H](O)[C@@H](NC(=O)OC(C)(C)C)c4ccccc4)C[C@@](O)([C@@H](OC(=O)c4ccccc4)[C@H]21)C3(C)C` [Docetaxel]: 1.44 (inactive); for `c1cc(SSc2ccns2)sn1`: 1.1 (inactive).
